Pf apPOL block: Pf-apPOL inhibitors, biochemical, fluorescence. inhibition, % at 10 µM. actives 0.25% (n = 210,000). Recombinant Pf-apPOL, molecular beacon fluorescence, 1.5 h. Plasmodium falciparum apicoplast DNA polymerase (apPOL)
mHTT-CaM PPI inh: mutant huntingtin-calmodulin interaction inhibitors – biochemical, AlphaScreen, primary screen; P42858; AlphaScreen His-mHTT/GST-CaM binding, luminescence; inhibition, % at 15 µM; actives 3.6% (n = 190,000);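 further: 0% = both proteins with DMSO and 100% = one protein alone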
The depositor's hits bear a star; ! = repeats disagree. This is one part of a sample in which hits are shown more often than they occur. No stated cut-off is given here; in the data, active means inhibition above about 50%; inactive means the rest.

How did Cc1ccc(C(=O)Nc2ccc3c(c2)Sc2ncccc2C(=O)N3C)cc1 do in these assays?
Pf apPOL block: -11.5; mHTT-CaM PPI inh: 9.5

How did COc1c(C(=O)N2CCN(c3ccccc3)CC2)sc2cccc(F)c12 do in these assays?
Pf apPOL block: 0.4; mHTT-CaM PPI inh: 64.2*

How did CCN(C)c1ccc(/C=C2/C(=O)N(c3cccc(Br)c3)N=C2C)cc1 do in these assays?
Pf apPOL block: -0.7; mHTT-CaM PPI inh: 90.0*

How did CC(C)(C)OC(=O)N1CCC(CNS(=O)(=O)c2ccc3c(c2)OCCO3)CC1 do in these assays?
Pf apPOL block: 63.3*!

Results for Cc1ccc(C(=O)Nc2c(C#N)[nH]c3sc4c(c23)CCCC4)cc1 ?
Pf apPOL block: 2.8; mHTT-CaM PPI inh: -3.0

What do the screens show for `Cc1ccc(C)c(N2CCN(C(=O)c3ccc4c(c3)nc3n4CCCC3)CC2)c1`?
Pf apPOL block: -4.6; mHTT-CaM PPI inh: 84.5*

What do the screens show for `COCC(=O)N1CCCC2(C1)Nc1ccccc1NC2=NCc1ccccc1` (stereo unspecified)?
Pf apPOL block: -5.0; mHTT-CaM PPI inh: 51.0*

What do the screens show for `O=C1OCCN1C(=O)[C@H]1[C@H](c2ccc(Cl)cc2)C(c2ccccc2)=NN1c1ccc(Br)cc1`?
Pf apPOL block: -3.4; mHTT-CaM PPI inh: 64.6*

What do the screens show for `NNc1nnc2c(n1)[nH]c1ccccc12`?
Pf apPOL block: -6.8; mHTT-CaM PPI inh: 100.0*

Results for Cc1ccc(CN2C(=O)NC3(CCN(C(=O)c4cccc(N(C)C)c4)CC3)C2=O)cc1 ?
Pf apPOL block: -6.4; mHTT-CaM PPI inh: 20.6

Results for CCc1ccc(NC(=O)N2CC3CCCN3c3ccccc32)cc1 (stereo unspecified) ?
Pf apPOL block: 0.0; mHTT-CaM PPI inh: 91.1*

What do the screens show for `COc1ccccc1C=C1Oc2c(CN3CCN(CCO)CC3)c(O)cc(C)c2C1=O`?
Pf apPOL block: -8.7; mHTT-CaM PPI inh: 7.0

What do the screens show for `COCCN1COc2ccc3c(c2C1)OC(=Cc1ccc(OC)c(OC)c1)C3=O`?
Pf apPOL block: -14.6; mHTT-CaM PPI inh: 15.2

What do the screens show for `CC(O)Cn1c2ccccc2c2cc(Cl)ccc21` (stereo unspecified)?
Pf apPOL block: 9.2; mHTT-CaM PPI inh: 19.3

Results for CCc1ccc(NC(=O)N2CCC3(CC2)Nc2cc(F)ccc2-n2cccc23)cc1 ?
Pf apPOL block: -3.4; mHTT-CaM PPI inh: 72.0*

What do the screens show for `Cc1ccc(S(=O)(=O)N2CCC(n3cnc4c(Cl)cccc4c3=O)CC2)cc1`?
Pf apPOL block: -0.2; mHTT-CaM PPI inh: -9.2

What do the screens show for `COc1ccc(/C=C2N=C(/C=C/c3cccc(Cl)c3Cl)OC/2=O)c(OC)c1`?
Pf apPOL block: -0.1; mHTT-CaM PPI inh: 8.0

How did Cc1ccc([C@H]2C[C@H](O)[C@@H](n3cc(COC(=O)c4ccccc4)nn3)CN2Cc2cccs2)cc1 do in these assays?
Pf apPOL block: -0.4; mHTT-CaM PPI inh: 99.7*

Results for Cn1nc(-c2nc(-c3cccc(F)c3)no2)c2c1CCN(C(=O)c1cccs1)C2 ?
Pf apPOL block: -1.3; mHTT-CaM PPI inh: 61.1*

Results for Cc1ccc(NC(=O)Nc2ccc(Cl)cc2)cc1 ?
Pf apPOL block: -14.6; mHTT-CaM PPI inh: -1.6

What do the screens show for `O=C1c2ccccc2C(=O)c2cc(NC(=O)c3cc(Cl)sc3Cl)ccc21`?
Pf apPOL block: -4.4; mHTT-CaM PPI inh: 14.0

How did O=C(c1nn2c(c1Cl)NC(c1ccccc1)CC2C(F)(F)F)N1CCCCC1 (stereo unspecified) do in these assays?
Pf apPOL block: -0.9; mHTT-CaM PPI inh: 14.0

What do the screens show for `Nc1ccc2nc(/C=C/c3nc4ccc(N)cc4[nH]3)[nH]c2c1`?
Pf apPOL block: 80.1*; mHTT-CaM PPI inh: 53.0*

How did CCCCN1C(=O)C(CC(=O)N2CCOCC2)Sc2ncccc21 (stereo unspecified) do in these assays?
Pf apPOL block: -5.0; mHTT-CaM PPI inh: 0.9

What do the screens show for `N#Cc1cc(Cc2ccc(N)c(C#N)c2)ccc1N`?
Pf apPOL block: -38.5; mHTT-CaM PPI inh: 2.4

What do the screens show for `CC(=O)c1cccc(Nc2cc(C)nc3ccc(Cl)cc23)c1`?
Pf apPOL block: -0.3; mHTT-CaM PPI inh: 8.6

How did Cc1oc2ccn(Cc3cccc(F)c3)c(=O)c2c1C(=O)N1CCCCC1 do in these assays?
Pf apPOL block: -1.3; mHTT-CaM PPI inh: 1.0

How did Cc1ccc(C(=O)Nc2ccc(N3CCOCC3)cc2)cc1C do in these assays?
Pf apPOL block: 3.0; mHTT-CaM PPI inh: 10.9

What do the screens show for `COc1ccccc1CNC(=O)CSc1nc2nc(C)c(Cc3ccccc3)c(C)n2n1`?
Pf apPOL block: -2.5; mHTT-CaM PPI inh: 10.0

What do the screens show for `COc1ccc(-c2c(O)c3ccc(O)cc3oc2=O)cc1`?
Pf apPOL block: 0.9; mHTT-CaM PPI inh: 0.5

Results for COCCn1cc2c3c(cccc31)CN(C(=O)c1ccccc1F)CC2 ?
Pf apPOL block: -3.8; mHTT-CaM PPI inh: 37.1

How did O=S(=O)(Nc1ccc(N2CCOCC2)cc1)c1ccc(Cl)cc1 do in these assays?
Pf apPOL block: -2.2; mHTT-CaM PPI inh: 7.2

What do the screens show for `C=CC(C)(C)OCC(O)Cn1cnc2ccccc21` (stereo unspecified)?
Pf apPOL block: -5.6; mHTT-CaM PPI inh: -0.4

Results for Cn1nc(C(=O)NCc2ccc(F)cc2)c2c1CCN(C(=O)c1cccs1)C2 ?
Pf apPOL block: -11.6; mHTT-CaM PPI inh: 0.2

What do the screens show for `COCCNC(=O)CCC1CCCN(C(=O)Nc2ccc(C)cc2)C1` (stereo unspecified)?
Pf apPOL block: -7.9; mHTT-CaM PPI inh: -8.2

Results for COc1ccc(-n2nc3c(c2NC(=O)/C=C/c2ccccc2)CSC3)cc1 ?
Pf apPOL block: -1.3; mHTT-CaM PPI inh: 52.0*

What do the screens show for `CC(C)C[C@@H](CSc1ccccc1)N1CCN(CCc2ccccc2)CCC1=O`?
Pf apPOL block: -5.0; mHTT-CaM PPI inh: 88.4*

Results for OCCNc1ccccn1 ?
Pf apPOL block: 5.6; mHTT-CaM PPI inh: -10.8

Results for CCCSc1nnc2c(n1)[nH]c1c(C)cccc12 ?
Pf apPOL block: -3.5; mHTT-CaM PPI inh: 9.0

How did O=C1CN(S(=O)(=O)c2ccc3[nH]c4c(c3c2)CCCC4)c2ccccc2N1 do in these assays?
Pf apPOL block: 4.9; mHTT-CaM PPI inh: 73.6*

What do the screens show for `O=c1oc2ccc(Cl)cc2n1CNc1ccccc1`?
Pf apPOL block: -20.2; mHTT-CaM PPI inh: 6.0

Results for CSc1nnc2c(n1)OC(c1cccc(Br)c1)N(C(C)=O)c1ccccc1-2 (stereo unspecified) ?
Pf apPOL block: -4.4; mHTT-CaM PPI inh: 19.0

How did O=C(Nc1ccc(N2CCCC2)cc1)c1cc(Br)ccc1Cl do in these assays?
Pf apPOL block: 0.1; mHTT-CaM PPI inh: 86.3*

Results for O=C(O)c1cc(N2C(=O)/C(=C/c3ccc([N+](=O)[O-])cc3)C=C2c2ccccc2)ccc1O ?
Pf apPOL block: -4.4; mHTT-CaM PPI inh: 88.0*

What do the screens show for `CN(Cc1ccccc1)C(=O)c1cc2cn(C3CC3)cc2s1`?
Pf apPOL block: 2.2; mHTT-CaM PPI inh: 94.8*

How did CCOC(=O)c1ccc(Oc2c(C)oc3cc(OC(=O)c4ccc5c(c4)OCO5)ccc3c2=O)cc1 do in these assays?
Pf apPOL block: -0.4; mHTT-CaM PPI inh: -0.8

Results for C=CCOc1ccc(C2Oc3nc(SC)nnc3-c3ccccc3N2C(C)=O)cc1 (stereo unspecified) ?
Pf apPOL block: -8.6; mHTT-CaM PPI inh: 37.0

What do the screens show for `O=C(C(Cl)Cl)N1CCCN(c2nc3ccccc3nc2-c2ccccc2)CC1`?
Pf apPOL block: 4.3; mHTT-CaM PPI inh: -50.7

High-throughput results deposited in PubChem BioAssay by University of Kansas High Throughput Screening Laboratory.
